Measurements reported in PubChem BioAssay AID1159580 (chemical genetic matrix, 2015).
Where “and” joins values, the source holds several entries; their conditions need not be identical. Equal entries are not always repeated. About 2,000 (36%) of roughly 5,500 compounds were called active. Roughly 18% stayed inconclusive and do not appear here. No stated cut-off is given here; in the data, active means normalized growth mostly below about 0.91 (no sharp cut-off); inconclusive means no clear call, values can overlap the other calls; inactive means mostly above about 0.92. Some of the results follow.

Test: chemical genetic growth profiling, strain panel (AID 1159580);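 further: tested at 20 µM; growth read once vehicle control cultures reached saturation at 30 °C; 1 = growth at the plate median or of vehicle wells; lower values mean less growth of the strain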
Conditions: S. cerevisiae deletion strains, growth OD

Measured: normalized growth

NNC(=O)c1ccncc1
inactive: locus YAL013W, strain DEP1, active compounds read low 1.01 | locus YAL021C, strain ccr4, active compounds read low 1.01 | locus YAL026C, strain drs2, active compounds read low 0.991 | locus YAL030W, strain snc1, active compounds read low 1.03 | locus YBL061C, strain skt5, active compounds read low 1.01 | locus YBR009C, strain hhf1, active compounds read low 0.986 | locus YBR021W, strain FUR4, active compounds read low 1.01 | locus YBR023C, strain chs3, active compounds read low 1.01 | locus YBR171W, strain sec66, active compounds read low 1.02 | locus YBR229C, strain ROT2, active compounds read low 1.01 | locus YBR231C, strain swc5, active compounds read low 1.03 | locus YBR279W, strain paf1, active compounds read low 1.01 | locus YCL011C, strain gbp2, active compounds read low 0.984 | locus YCL016C, strain dcc1, active compounds read low 0.981 | locus YCL029C, strain bik1, active compounds read low 1 | locus YCL061C, strain MRC1, active compounds read low 1.02 | locus YCL069W, strain vba3, active compounds read low 1.02 | locus YCR088W, strain abp1, active compounds read low 1.02 | locus YDL005C, strain med2, active compounds read low 1.01 | locus YDL035C, strain GPR1, active compounds read low 1.01 | locus YDL040C, strain nat1, active compounds read low 1 | locus YDL074C, strain BRE1, active compounds read low 1.03 | locus YDL101C, strain DUN1, active compounds read low 1.01 | locus YDL185W, strain tfp1, active compounds read low 0.991 | locus YDL192W, strain arf1, active compounds read low 0.995 | locus YDR001C, strain nth1, active compounds read low 1.02 | locus YDR069C, strain doa4, active compounds read low 1.02 | locus YDR101C, strain arx1, active compounds read low 0.997 | locus YDR137W, strain rgp1, active compounds read low 0.989 | locus YDR159W, strain sac3, active compounds read low 0.943 | locus YDR162C, strain NBP2, active compounds read low 1.02 | locus YDR195W, strain ref2 1 | locus YDR297W, strain sur2, active compounds read low 1.01 | locus YDR318W, strain mcm21, active compounds read low 0.993 | locus YDR334W, strain swr1, active compounds read low 1.01 | locus YDR335W, strain msn5, active compounds read low 1.01 | locus YDR388W, active compounds read low 0.992 | locus YDR392W, strain spt3, active compounds read low 0.941 | locus YDR502C, strain sam2, active compounds read low 0.993 | locus YEL003W, strain gim4, active compounds read low 1.04 | locus YEL037C, strain rad23, active compounds read low 1.02 | locus YEL061C, strain CIN8 (second series), active compounds read low 1.01 | locus YEL061C, strain CIN8, active compounds read low 1.01 | locus YER015W, strain faa2, active compounds read low 1.01 | locus YER016W, strain bim1, active compounds read low 1 | locus YER110C, active compounds read low 0.988 | locus YER111C, strain swi4, active compounds read low 1.01 | locus YER155C, strain BEM2 (second series), active compounds read low 1.03 | locus YER155C, strain BEM2, active compounds read low 1.01 | locus YER167W, strain BCK2, active compounds read low 1 | locus YFR010W, strain ubp6, active compounds read low 1.02 | locus YGL078C, strain dbp3, active compounds read low 0.992 | locus YGL086W, strain mad1, active compounds read low 1.01 | locus YGL167C, strain pmr1, active compounds read low 1 | locus YGL173C, strain kem1, active compounds read low 1.05 | locus YGL227W, strain vid30, active compounds read low 1.02 | locus YGL240W, strain doc1, active compounds read low 1.02 | locus YGL248W, strain PDE1, active compounds read low 1.01 | locus YGL253W, strain hxk2, active compounds read low 1.01 | locus YGR135W, strain pre9, active compounds read low 0.971 | locus YGR252W, strain gcn5, active compounds read low 0.943 | locus YHR013C, strain ard1, active compounds read low 0.962 | locus YHR027C, strain rpn1, active compounds read low 1.02 | locus YHR030C, strain SLT2, active compounds read low 1 | locus YHR079C, strain IRE1 (second series), active compounds read low 0.998 | locus YHR079C, strain IRE1, active compounds read low 1.01 | locus YHR094C, strain hxt1, active compounds read low 0.989 | locus YHR129C, strain ARP1, active compounds read low 1.01 | locus YHR142W, strain chs7, active compounds read low 1.01 | locus YHR200W, strain rpn10, active compounds read low 1 | locus YIL066C, strain RNR3, active compounds read low 1.02 | locus YIL073C, strain SPO22, active compounds read low 1.01 | locus YIL125W, strain kgd1, active compounds read low 1.01 | locus YIR030C, strain dcg1, active compounds read low 1 | locus YJL092W, strain hpr5, active compounds read low 1.01 | locus YJL095W, strain BCK1 (second series), active compounds read low 1.01 | locus YJL095W, strain BCK1, active compounds read low 1.02 and 0.991 | locus YJL115W, strain asf1, active compounds read low 1.01 | locus YJL129C, strain trk1, active compounds read low 1.02 | locus YJL134W, strain LCB3, active compounds read low 1.01 | locus YJL154C, strain vps35, active compounds read low 1.01 | locus YJL164C, strain tpk1, active compounds read low 0.991 | locus YJL166W, strain qcr8, active compounds read low 1.03 | locus YJL168C, strain set2, active compounds read low 0.992 | locus YJL187C, strain SWE1 (second series), active compounds read low 1.01 | locus YJR043C, strain POL32, active compounds read low 1.01 | locus YJR066W, strain TOR1, active compounds read low 0.932
